A selection: hits, their analogues and other compounds. The true share with any hit is near 14%.
USP8 inh – inhibitors of human USP8 deubiquitinase; Ubiquitin carboxyl-terminal hydrolase 8 (Homo sapiens), P40818; purified USP8, Ub-rhodamine cleavage fluorescence, 30 min; inhibition, % at 20 µM; actives 4.2% (n = 47,000)
USP30 inh – inhibitors of human USP30 deubiquitinase; Ubiquitin carboxyl-terminal hydrolase 30 (Homo sapiens), Q70CQ3; purified USP30, Ub-rhodamine cleavage fluorescence; inhibition, % at 25 µM; actives 5.3% (n = 47,000)
Target sequence (Q70CQ3 whole entry, looked up): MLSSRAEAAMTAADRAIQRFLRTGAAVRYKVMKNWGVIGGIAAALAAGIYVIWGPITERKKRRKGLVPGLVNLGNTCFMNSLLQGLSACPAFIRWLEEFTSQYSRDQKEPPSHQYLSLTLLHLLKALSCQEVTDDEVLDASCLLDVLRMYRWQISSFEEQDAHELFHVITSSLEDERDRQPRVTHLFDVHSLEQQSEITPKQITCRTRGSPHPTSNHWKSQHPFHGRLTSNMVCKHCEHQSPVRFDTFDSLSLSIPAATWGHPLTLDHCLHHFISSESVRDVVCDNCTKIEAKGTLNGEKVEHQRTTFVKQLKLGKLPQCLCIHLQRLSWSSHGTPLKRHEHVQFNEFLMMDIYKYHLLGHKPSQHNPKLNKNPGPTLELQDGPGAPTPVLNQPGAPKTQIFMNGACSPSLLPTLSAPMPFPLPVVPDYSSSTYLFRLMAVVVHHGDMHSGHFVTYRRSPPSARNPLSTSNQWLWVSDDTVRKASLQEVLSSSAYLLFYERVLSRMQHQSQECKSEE
USP28 inh – inhibitors of human USP28 deubiquitinase; Ubiquitin carboxyl-terminal hydrolase 28 (Homo sapiens), Q96RU2; purified USP28, Ub-rhodamine cleavage fluorescence, 30 min; inhibition, % at 25 µM; actives 3% (n = 47,000); AID 1645857, 2021
USP17 inh – inhibitors of human USP17 deubiquitinase; Ubiquitin carboxyl-terminal hydrolase 17-like protein 5 (Homo sapiens), A8MUK1; purified USP17, Ub-rhodamine cleavage fluorescence, 3 h; inhibition, % at 50 µM; actives 6.5% (n = 47,000); AID 1645855, 2021
Starred values were filed as active, the others as inactive; / = not tested or not shown. Rule as the data show it: active = inhibition above about 30%; inactive = the rest.

SMILES	USP8 inh	USP30 inh	USP28 inh	USP17 inh
COc1cc2c(cc1OC)[C@H](C)N(CC1C(=O)O[C@@]34[C@H]1CC[C@@H](C)[C@@H]3CC[C@@]1(C)O[C@@H]41)CC2 (stereo not given in full)	50.3*	-63.9	-4.6	-2.1
COc1ccc(NC(=O)C2CC(=O)Nc3c(-c4ccc(Cl)cc4)cnn32)c(OC)c1 (stereo not given)	1.3	-1.1	-6.3	60.2*
O=C(NCc1ccccc1)C(c1ccc(F)cc1)N(C(=O)CCN1CCc2ccccc21)c1ccc2c(c1)OCO2 (stereo not given)	39.8*	-300.7	-60.2	-41.5
CCCCNC(=O)c1cc(-c2ccc(C)cc2)n(C2CCS(=O)(=O)C2)n1 (stereo not given)	0.2	/	/	-5.6
NC(=O)[C@@H]1CN2CCN(C(=O)c3ccccc3)C[C@@H]2[C@H]1c1ccccc1	-2.0	-8.5	-9.4	-8.2
Cc1c(NS(=O)(=O)c2cccc(F)c2)cccc1-c1nc2cccnc2s1	-2.3	/	/	13.0
CCN1CCN(CCCNC(=O)c2ccc3c(=O)n(CCc4ccccc4)c(=O)[nH]c3c2)CC1	10.6	32.1*	13.4	2.5
COc1cccc(NC2=NS(=O)(=O)C(c3ccc(F)cc3)=C2C)c1	-0.6	33.2*	11.1	2.7
Cc1ccc(S(=O)(=O)NCc2ccc(C(=O)NCCc3ccc(S(N)(=O)=O)cc3)cc2)cc1	63.0*	87.8*	68.8*	87.5*
O=C(NCc1ccco1)c1ccc(Cn2c(SCc3ccccc3)nc3ccncc32)cc1	35.1*	74.1*	71.6*	88.2*
CC(C)CCN1C(=O)C2C(C(=O)Nc3ccc(F)cc3)C3(C)C=CC2(O3)C1C(=O)NC1CCCCC1 (stereo not given)	8.0	36.3*	17.5	23.8
CNC(=O)c1cc2c(=O)n3cccc(C)c3nc2n1Cc1ccccc1	21.2	6.8	0.4	79.6*
COc1cc2c(cc1OC)[C@H](C)N(CC1C(=O)O[C@@H]3C[C@@]4(C)CCC[C@H](C)C4=C[C@H]13)CC2 (stereo not given in full)	45.1*	-236.3	-37.0	-18.6
O=S(=O)(c1ccccc1)c1cnc(-c2ccccc2)nc1Oc1ccc(F)cc1F	12.5	36.2*	13.3	15.4
O=S(=O)(NCc1ccccn1)c1ccc(Cc2ncc(C(F)(F)F)cc2Cl)s1	-19.4	-20.1	-16.8	-17.6
CC(C)c1ccc(NC(=O)C2C3C=CC4(O3)C2C(=O)N(CCc2ccc(Cl)cc2)C4C(=O)NC2CCCCC2)cc1 (stereo not given)	54.2*	4.5	6.2	13.6
COCCN1CCCC12CCN(C(=O)c1ccc(C)cc1)CC2	-56.6	-23.5	-10.8	-20.3
CC(=O)c1cccc(S(=O)(=O)Nc2cccc(S(=O)(=O)N3CCOCC3)c2)c1	-41.4	-51.5	-16.8	-18.5
O=C(Cn1c(-c2ccc(F)cc2)nc2ccccc21)NC1CCCCC1	33.6*	-5.8	-9.0	19.0
CNc1nc(C2CCN(C(=O)CC3C=CCC3)CC2)nc2c1CCNC2 (stereo not given)	-7.6	-45.3	-16.5	-22.0
Cc1nc(-c2ccc(N3CCN(C(=O)C4CC(=O)N(C5CCCC5)C4)CC3)cc2)no1 (stereo not given)	6.0	29.5	9.3	17.6
c1ccc(-c2nc(CSc3nnc(C4CC4)n3-c3ccccc3)cs2)cc1	-9.1	8.6	1.8	5.5
COc1ccccc1NC(=O)C1CCCN(S(=O)(=O)Cc2ccccc2)C1 (stereo not given)	20.5	29.2	1.5	7.1
O=C(CC(c1cccc(F)c1)n1cccc1)Nc1ccc2c(c1)OCO2 (stereo not given)	44.8*	0.0	8.1	21.6
O=C(CNc1ncnc2sc(-c3ccccc3)cc12)Nc1ccc(F)c(F)c1	-16.0	-208.4	-40.3	-25.1
SMILES	USP8 inh	USP30 inh	USP28 inh	USP17 inh
O=C(Nc1nc(-c2ccccc2)ns1)c1ccc2ncsc2c1	16.7	12.3	9.5	41.2*
COc1ccc(NC(=O)Cn2cc(OC)c(=O)cc2CSc2ccc(C)cc2)cc1	-13.0	0.8	-4.8	-11.0
Cc1cc(=O)n(CC(=O)NCc2ccc(F)cc2)c(-c2ccccc2)n1	0.2	38.6*	5.3	4.2
COc1cc(C)ccc1OCCSc1nnc(-c2ccc3c(c2)OCO3)o1	-1.5	-23.3	5.0	4.9
COc1ccc(-n2ccn3c(CCC(=O)NCc4ccccc4)nnc3c2=O)cc1	19.4	8.3	-3.1	0.1
COc1cc(Cn2nnc3ccccc32)cc(Br)c1O	8.4	-8.0	38.2*	7.8
Cc1cccc(NC(=O)Cn2c(=O)n(C3CC3)c(=O)c3nscc32)c1	-21.1	/	/	11.6
Cc1cc(C)cc(NC(=O)Cc2nnc3c(-c4nc(C5CC5)no4)cccn23)c1	2.2	-278.6	-40.6	-34.2
COc1ccc(C)cc1NC(=O)CN1C(=O)C2CCCC2=Nc2ccccc21 (stereo not given)	41.7*	76.6*	21.8	81.7*
CCOC(=O)c1ccc(N2C(=O)/C(=C/c3ccccc3)N=C2SCC)cc1	18.1	20.2	29.2	25.0
Cc1ccc(-c2csc(-c3nnn(-c4cccc(Cl)c4)c3N)n2)cc1	42.4*	-15.6	-0.8	-3.7
Cc1cc(N2CCN(C)CC2)n2nc(CN3CCCCC3C)nc2n1 (stereo not given)	-41.7	-18.2	-7.0	39.1*
CSC1=N/C(=C/c2ccccc2)C(=O)N1c1ccc(F)c(Cl)c1	13.6	33.0*	13.9	24.5
Cc1ccc2c(c1)N(C(=O)Cn1c(C)nc3c(c1=O)CCN(Cc1ccccc1)C3)CCO2	-3.9	-15.7	-0.4	-0.4
CC(=O)c1cccc(NC(=O)c2ccc3noc(-c4ccc(F)cc4)c3c2)c1	-42.0	41.3*	9.4	0.0
O=C(CSc1oc(-c2ccc(F)cc2)nc1S(=O)(=O)c1ccc(F)cc1)Nc1ccc(F)cc1	13.7	-3.8	-12.4	3.1
O=C(Cc1ccccc1)Nc1nc(-c2ccccc2)ns1	-0.2	36.9*	20.6	2.8
COc1ccc(-n2ccn3c(CCC(=O)NC4CC4)nnc3c2=O)cc1	3.9	2.6	-15.1	-2.1
CCN(C(=O)C(=O)c1cn(CC(=O)N2CCCCC2)c2ccccc12)c1ccc(C)c(C)c1	20.0	-230.7	-7.8	-15.8
COc1ccc(-c2cc3nc([C@H](C)NC(=O)Cc4ccccc4C)nn3cn2)cc1	94.4*	26.6	19.6	60.8*
COc1cc(Cl)ccc1Nc1ncc(C(=O)Nc2cc(OC)c(OC)c(OC)c2)c2ccccc12	33.2*	-3.9	-1.1	93.8*
CN1CCN(CCNC(=O)c2cc3cn(C4CCCC4)cc3s2)CC1	-8.7	-24.1	0.0	3.4
O=S1(=O)CCN(Cc2c(F)cccc2F)c2c(F)nc(N3CCOCC3)c(F)c21	92.7*	2.6	1.5	66.5*
CCOc1ccccc1CNC(=O)c1cc2c(=O)n(C)ccc2n1C	5.1	11.5	14.1	9.4
NC(=O)C[n+]1ccn2c(Nc3ccccc3)c(-c3ccccc3O)nc2c1	72.5*	-65.3	-5.6	16.3
Cc1ccc(NC(=O)CC(C)CC(=O)Nc2ccc(C(C)C)cc2)cc1Cl (stereo not given)	31.2*	25.8	10.6	/
O=C(Nc1ccc2c(c1)OCO2)C1[C@@H]2C(=O)N(c3ccccc3)C(=O)[C@@H]2[C@H]2c3ccccc3C=CN12 (stereo not given in full)	49.2*	-255.4	-19.6	11.5
O=[N+]([O-])c1ccc(N2CCN(c3ncnc4c3[nH]c3ccc(F)cc34)CC2)cc1	-15.3	8.0	2.7	64.9*
